GPR151 ag: activators of human GPR151, primary screen, cell-based, PathHunter beta-arrestin, luminescence. G-protein coupled receptor 151 (Homo sapiens), Q8TDV0. PathHunter beta-arrestin GPR151 cells. activation, % at 11.2 µM. hit rate 1% among 650,000. AID 1508602, 2020; in the data active means activation above about 4.9%;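 further: 0% = median of compound wells and 100% = cells with positive control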
TEAD-YAP block: TEAD-YAP interaction inhibition, primary screen, TEAD-YAP interaction inhibitor project, luminescence, HEK-TIYL cells | TEAD-Gal4/YAP UAS-luciferase luminescence | inhibition, % at 9.12 µM | hit rate 1.4% among 640,000 | AID 1259422, 2018; in the data active means inhibition above about 32%;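 further: 0% = median of test compound wells and 100% = reference inhibitor wells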
FBW7 activator: FBW7 E3 ligase activators, primary screen, biochemical, AlphaScreen, human. F-box/WD repeat-containing protein 7 (Homo sapiens), Q969H0. AlphaScreen FBW7–phospho-cyclin E peptide binding, activator screen. normalized activity (activation), % at 26.1 µM. hit rate 0.13% among 650,000. AID 1259310, 2017; in the data active means normalized activity above about 1.9%;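 further: purified mutant Fbw7 with reduced substrate affinity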
MITF inh: MITF inhibitors, primary screen, biochemical, AlphaScreen, human. Microphthalmia-associated transcription factor (Homo sapiens), O75030. AlphaScreen MITF homodimerization, bead proximity signal. inhibition, % at 2.6 µM. hit rate 0.91% among 650,000. AID 1259374, 2018; in the data active means inhibition above about 50%;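 further: 0% = vehicle wells with protein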
GPR151 conf act: GPR151 activators, triplicate retest, confirmation, cell-based, PathHunter beta-arrestin, luminescence; shares compounds with GPR151 ag; GPR151 PathHunter beta-arrestin cells, 90 min; % of EA-reagent control over plate median; activation, % at 11.2 µM; 6,700 tested, under 10 active; AID 1508609, 2020;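 active means mean percent activation across replicates above the confirmation screen cutoff of 4.91%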
GPR119 counter: GPR119 activators in beta-arrestin cells, counter-screen for GPR151 activator project, cell-based, PathHunter beta-arrestin, luminescence, triplicate. shares compounds with GPR151 ag. 90 min; 0 = compound-well median, 100 = enzyme-acceptor control. activation, % at 11.2 µM. hit rate 0.3% among 6,700. AID 1508611, 2020;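 active means mean percent activation in the counterscreen above 29.09%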;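 further: counterscreen on off-target GPR119 to flag nonselective hits from the GPR151 activator screen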
Target sequence (Q8TDV5 whole entry, looked up): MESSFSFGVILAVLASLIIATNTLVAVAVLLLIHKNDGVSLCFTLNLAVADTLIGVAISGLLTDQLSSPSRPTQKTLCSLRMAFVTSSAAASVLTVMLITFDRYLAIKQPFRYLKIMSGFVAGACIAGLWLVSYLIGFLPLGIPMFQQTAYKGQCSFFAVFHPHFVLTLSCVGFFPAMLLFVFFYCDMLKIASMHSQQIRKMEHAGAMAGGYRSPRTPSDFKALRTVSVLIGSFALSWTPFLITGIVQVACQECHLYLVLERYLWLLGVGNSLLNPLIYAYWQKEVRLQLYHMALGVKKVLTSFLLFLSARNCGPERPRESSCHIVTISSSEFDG
Active calls of the source: *; ! = not confirmed by another sample. Only some compounds are listed: those with a hit (about 3.5% of all), similar ones and a draw of the others.

Screening COc1cccc(CN(C(=O)/C=C/c2ccc(Cl)cc2)C2CCS(=O)(=O)C2)c1 (centres undefined) returned GPR151 ag 6.9*, TEAD-YAP block 4, FBW7 activator 0, MITF inh 9, GPR151 conf act 1 and GPR119 counter 3.
For Fc1ccc2c(c1)nc(NCc1ccccc1)c1nccn12 the results were GPR151 ag -3, TEAD-YAP block -9, FBW7 activator 0 and MITF inh 13.
`CN(CC(=O)Nc1ccccc1C#N)S(=O)(=O)c1cc(Cl)ccc1Cl` gave GPR151 ag -1, TEAD-YAP block 3, FBW7 activator 0 and MITF inh 24.
Cc1cccc(N2CCN(C(=O)c3cccc([N+](=O)[O-])c3)CC2)c1C was read as GPR151 ag 0, TEAD-YAP block 12, FBW7 activator 0 and MITF inh 21.
For CC(=O)OCCN1C(=O)c2ccc3c4c(ccc(c24)C1=O)C(=O)N(CCOC(C)=O)C3=O the results were GPR151 ag 1, TEAD-YAP block -4, FBW7 activator 0 and MITF inh 2.
For CN(C)c1cccc(Nc2nc(Nc3ccc4c(c3)OCO4)c3ncn(-c4ccsc4)c3n2)c1 the results were GPR151 ag 5.0*, TEAD-YAP block -34, FBW7 activator 0, MITF inh 7, GPR151 conf act -1 and GPR119 counter -13.
Nc1cc(Sc2ccc(F)cc2)cc([N+](=O)[O-])c1 was read as GPR151 ag 5.1*, TEAD-YAP block -6, FBW7 activator 0, MITF inh -1, GPR151 conf act 0 and GPR119 counter -4.
For CC(=O)Nc1ccc(S(=O)(=O)NCC(c2ccc3c(c2)CCCN3C)N2CCCCC2)c(C)c1 (centres undefined) the results were GPR151 ag -2, TEAD-YAP block 6, FBW7 activator 0 and MITF inh -5.
For CCOc1ccc(-n2c(SCC(=O)C(C)(C)C)nc3c(sc(=S)n3-c3cccc(OC)c3)c2=O)cc1 the results were GPR151 ag 3, TEAD-YAP block 9, FBW7 activator 0 and MITF inh -3.
CCOc1ccc(C2=C/C(=C/c3cccs3)C(=O)O2)cc1 was read as GPR151 ag 5.8*, TEAD-YAP block 1, FBW7 activator 0, MITF inh 4, GPR151 conf act -1 and GPR119 counter 12.
`O=[N+]([O-])c1ccc(S(=O)(=O)N2CCN(C3CCCCCC3)CC2)cc1` gave GPR151 ag 0, TEAD-YAP block 0, FBW7 activator 0 and MITF inh 38.
`COc1ccc(-c2nc3sc(CCNS(=O)(=O)c4ccc(C)cc4)c(C)n3n2)cc1` gave GPR151 ag 1, TEAD-YAP block 22, FBW7 activator 0 and MITF inh -18.
For COCCCNC(=O)CCc1c(C)nc2cc(-c3ccccc3)nn2c1C the results were GPR151 ag 5.3*, TEAD-YAP block -3, FBW7 activator 0, MITF inh -1, GPR151 conf act 0 and GPR119 counter -1.
Screening COc1ccc(Cl)cc1NC(=O)N1CCC(Cn2cnc3ccccc32)CC1 returned GPR151 ag 2, TEAD-YAP block -5, FBW7 activator 0 and MITF inh 47.
Screening CC(C(=O)O)c1ccc(CC2CCCC2=O)cc1 (centres undefined) returned GPR151 ag 6.7*!, TEAD-YAP block 4, FBW7 activator 0, MITF inh 4, GPR151 conf act 0 and GPR119 counter 1.
Screening CCSc1nnc2c(n1)OC(c1c(OC)ccc3ccccc13)Nc1ccccc1-2 (centres undefined) returned GPR151 ag 0, TEAD-YAP block -10, FBW7 activator 0 and MITF inh 4.
`Cc1nn2cnc3sc4c(c3c2nc1=O)CCC(C(C)(C)C)C4` (centres undefined) gave GPR151 ag 7.0*, TEAD-YAP block -8, FBW7 activator 0, MITF inh -1, GPR151 conf act 0 and GPR119 counter -4.
`O=C(CN1CCOCC1)N/N=C/c1cn(Cc2ccccc2Cl)c2ccccc12` gave GPR151 ag 0, TEAD-YAP block 16, FBW7 activator 0 and MITF inh 11.
Screening COc1ccc(C23CC4CC(CC(C4)C2)C3)cc1[N+](=O)[O-] returned GPR151 ag 0, TEAD-YAP block -1, FBW7 activator 0 and MITF inh 0.
CSc1ncccc1C(=O)OCCOc1ccc(Br)cc1 was read as GPR151 ag 6.3*, TEAD-YAP block -2, FBW7 activator 0, MITF inh -17, GPR151 conf act 0 and GPR119 counter -3.
`N#Cc1ccc(S(=O)(=O)NCCc2ccncc2)cc1` gave GPR151 ag 5.2*, TEAD-YAP block 1, FBW7 activator 0, MITF inh 2, GPR151 conf act 0 and GPR119 counter 1.
For CCCCc1cc(=O)oc2c(C)c(OCC(=O)OC(C)(C)C)ccc12 the results were GPR151 ag 5.7*, TEAD-YAP block -2, FBW7 activator 0, MITF inh 6, GPR151 conf act 0 and GPR119 counter -1.
CCOc1ccc(/C=C2\Oc3c(ccc(O)c3CN3CCN(CCO)CC3)C2=O)cc1 was read as GPR151 ag -1, TEAD-YAP block -6, FBW7 activator 0 and MITF inh -8.
For COc1ccc(OC)c(C2C=C(c3cccc(Br)c3)Nc3ncnn32)c1 (centres undefined) the results were GPR151 ag 2, TEAD-YAP block 12, FBW7 activator 0 and MITF inh 3.
`CCCCn1c(O)c(Nc2ccc3c(c2)=NC(=O)N=3)c2ccccc21` gave GPR151 ag 6.8*, TEAD-YAP block 2, FBW7 activator 0, MITF inh 1, GPR151 conf act 1 and GPR119 counter 11.
For COc1ccc(Cn2c(C)cn3c4c(=O)n(C)c(=O)n(C)c4nc23)cc1 the results were GPR151 ag 0, TEAD-YAP block 7, FBW7 activator 0 and MITF inh -10.
`C=CCNC(=O)c1nn2cccnc2c1Cl` gave GPR151 ag 5.3*, TEAD-YAP block -14, FBW7 activator 0, MITF inh -12, GPR151 conf act 1 and GPR119 counter -1.
For Cc1oc2ccc(OCc3c(Cl)cccc3Cl)cc2c1C(=O)O the results were GPR151 ag -1, TEAD-YAP block -3, FBW7 activator 0 and MITF inh -21.

Screening results (PubChem)
